Results published in PubChem BioAssay AID743427 (Vanderbilt Specialized Chemistry Center, 2014).

Target: Metabotropic glutamate receptor 8 (Rattus norvegicus) (UniProt P70579)
Experiment: mGlu8 positive allosteric modulation fold shift – cell-based, rat receptor, Ga15, calcium, 10 µM, mechanism study for mGlu8/mGlu7 PAM project, SAR follow-up (AID 743427)
Conditions: rat mGlu8/Ga15, Fluo-4 calcium, glutamate CRC; glutamate CRC left shift; at 10 µM; stronger effect = higher value

## COC(=O)c1ccc(-n2c(C)cc(C(=O)CSc3ccc(NC(C)=O)cc3)c2C)cc1
  fold shift: 4.77
